High-throughput results (PubChem)
Hits are enriched below; roughly 10% of the tested compounds scored in any of these assays.
Lmaj promast: Leishmania major promastigote growth inhibition, primary screen. Leishmania major promastigotes, resazurin fluorescence viability. inhibition, % at 10 µM. actives 9% (n = 200,000). AID 1063, 2008; in the data active = inhibition above about 50%;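 note: promastigotes grown with compound for 44 hours at 28 °C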
INS promoter inh: inhibitors of insulin promoter-driven GFP, primary screen, imaging, TRM-6 cells (human fetal islet line), eGFP reporter, cell count; reporter expression induced with tamoxifen; inhibition, % at 2 µM; actives 0.9% (n = 130,000); AID 1273, 2008;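 active = inhibition above the mean plus 3 SD, with well images judged a real hit on visual review, cut at about 60% in these data, passing the limit was not always enough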
ROMK primary: ROMK potassium channel modulators, primary screen, cell-based, thallium flux, MLSMR library | actives 2% (n = 130,000) | AID 1918, 2009 | ATP-sensitive inward rectifier potassium channel 1 (Homo sapiens), P48048 | B-score at 10 µM | Tet-inducible ROMK, thallium flux fluorescence; actives lie on both sides;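 active = signal ratio slope over the read window, or its plate-corrected B-score, at least 3 SD from the plate mean, either direction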;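 note: B-score of the F/F0 ratio slope over 7 to 12 s after thallium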
Target sequence (P48048 whole entry, looked up): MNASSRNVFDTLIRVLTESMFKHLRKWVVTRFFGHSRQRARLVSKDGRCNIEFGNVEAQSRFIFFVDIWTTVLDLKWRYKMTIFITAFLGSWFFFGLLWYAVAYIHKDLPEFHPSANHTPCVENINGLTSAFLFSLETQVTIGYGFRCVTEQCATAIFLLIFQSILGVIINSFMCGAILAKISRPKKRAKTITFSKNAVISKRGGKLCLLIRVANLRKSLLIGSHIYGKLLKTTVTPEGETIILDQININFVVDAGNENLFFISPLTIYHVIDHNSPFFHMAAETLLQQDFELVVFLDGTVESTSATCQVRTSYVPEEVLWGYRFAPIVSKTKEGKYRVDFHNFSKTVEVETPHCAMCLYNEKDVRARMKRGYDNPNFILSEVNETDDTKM
PTEN del growth: growth suppression of PTEN-null HCT116, primary screen, cell-based, CellTiter-Glo; HCT116 PTEN-null viability, 60 h; active compounds read low; viability, % at 10 µM; actives 1.2% (n = 140,000);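 active = viability at or below a set limit, 4 SD under the median of all tested compounds, cut at about 3.7% in these data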;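 note: PTEN knockout HCT116 line with beta catenin targeted HCT116 as companion control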
bCat KO growth: primary screen for growth suppressors in beta-catenin knockout HCT116 cells (colon tumor, human) | HCT116 beta-catenin knockout viability, CellTiter-Glo, 60 h; active compounds read low | viability, % at 10 µM | actives 1.5% (n = 140,000);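 active = viability at or under a set limit, the compound median less 4 SD, cut at about 6% in these data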
p97 inhibitor: inhibitors of human p97 ATPase, primary screen, biochemical; Transitional endoplasmic reticulum ATPase (Homo sapiens), P55072; recombinant p97 ATPase, Kinase-Glo ATP luminescence, 3 h; inhibition, % at 8 µM; actives 0.42% (n = 220,000); in the data active = inhibition above about 15%
Numbers stand for hits; 0 = inactive; - = not tested or not shown.

SMILES	Lmaj promast	INS promoter inh	ROMK primary	PTEN del growth	bCat KO growth	p97 inhibitor
CC(=O)Nc1ccc(OS(=O)(=O)c2ccc(C)cc2C)cc1	0	-	-	-	-	0
Nc1nc(NCCCN2CCOCC2)nc(Nc2ccc(F)cc2)c1[N+](=O)[O-]	51.8	0	0	0	0	0
CC(C)(C)C(=O)Nc1ccc(NC(=O)C(C)(C)C)cc1	-	-	0	-	-	0
Cc1ccc(C(=O)N2CCN(c3ncccn3)CC2)cc1S(=O)(=O)N1CCCCC1	59	0	-	0	0	0
Cn1c(C(=O)NC2CCCCCC2)cc2c(=O)n(C)c3ccccc3c21	0	-	-	0	0	0
CC1(C)Oc2ccc3ccc(=O)oc3c2C(N2CCCCC2)C1O (centres undefined)	0	0	-	0	0	0
CC(C)(C)C(=O)Nc1cc(S(=O)(=O)Nc2ccc(Cl)cc2)ccc1Cl	76	0	0	0	0	0
Cc1ccc(-c2ccc(/C=N/O)o2)cc1[N+](=O)[O-]	0	0	0	-	-	0
CCOc1cc(C(N)=O)cc(Br)c1OCc1ccccc1	99.9	-	0	-	-	0
CCOc1ccccc1Nc1nc(-c2sc(NC(=O)c3ccco3)nc2C)cs1	99	0	-	0	0	0
CCN(CC)C(=O)C(C)OC(=O)c1ccc(O)cc1 (centres undefined)	0	0	0	0	0	0
COc1ccc(OC)c(NC(=O)c2cccnc2Sc2ccccc2)c1	0	0	0	0	0	0
O=C(NCc1ccc(F)cc1)c1ccccc1OCc1ccccc1	79	0	0	0	0	0
Cc1ccc(S(=O)(=O)N/N=C\c2ccc(C)o2)cc1	0	0	-	0	0	0
CC(C(=O)Nc1ccc([N+](=O)[O-])cc1)N1CCN(C/C=C/c2ccccc2)CC1 (centres undefined)	81.9	0	-	0	0	0
CNc1nc(C)cc(C)c1S(=O)(=O)c1ccc(Cl)cc1	0	0	-	0	0	0
Cc1ccc(-n2c(C)cc(C)c(C#N)c2=O)cc1C	0	0	0	-	-	0
COc1ccc(C2NC(C(=O)O)Cc3c2[nH]c2ccccc32)cc1CN1CCN(c2ccc(F)cc2)CC1 (centres undefined)	-	-	-	-	-	0
COc1ccc(-c2c[n+](CC(=O)N3c4ccccc4Sc4ccccc43)c3n2CCC3)cc1	-	-	-	-	-	0
Cc1oc(-c2ccc(-c3ccccc3)cc2)nc1CN1CCN(CC(=O)N(C)C)CC1	0	-	0	-	-	0
O=C(Cc1c(Cl)cccc1Cl)Nc1cccc(S(=O)(=O)N2CCOCC2)c1	0	0	0	-	-	0
Cc1c(C2=CCN(S(=O)(=O)c3ccc(Br)cc3)CC2)c2ccccc2n1C	64	0	0	0	0	0
CCOC(=O)C1=C(C)NC(=O)NC1c1c(O)ccc2ccccc12 (centres undefined)	0	-	-	0	0	0
O=[N+]([O-])c1ccc2cn(-c3ccccc3)nc2c1	0	0	0	0	0	0
CC1CCc2sc(NC(=O)C3CC(Cl)=CCC3C(=O)O)c(C#N)c2C1 (centres undefined)	0	-	0	-	-	0
SMILES	Lmaj promast	INS promoter inh	ROMK primary	PTEN del growth	bCat KO growth	p97 inhibitor
CC(CCc1ccc(O)cc1)NC1C2CC3CC(C2)CC1C3 (centres undefined)	70.8	-	0	0	0	0
CN(C)c1ccc(/C=c2/sc3n(c2=O)NC2(c4ccccc4)N(C)C(=O)N(C)C2(c2ccccc2)N=3)cc1 (centres undefined)	0	0	0	0	0	0
CCOC(=O)c1cccc(-n2c(-c3ccc(OC)cc3)nc3nc4ccccc4nc32)c1	0	0	-	0	0	0
CC(=O)c1cccc(CN2CCN(Cc3ccccc3)C(CCO)C2)c1 (centres undefined)	0	-	0	-	-	0
Cc1ccc(-c2nn(-c3ccccc3)cc2C=O)o1	52	-	0	-	-	0
CCc1ccc2c(c1)c(N=NC1=NC(=O)CS1)c(O)n2C	0	79	-	0	0	0
COc1ccc(C(=O)c2c(C)c3cc(C)ccc3n2CC(O)CN2CCOCC2)cc1 (centres undefined)	0	0	-	0	0	0
COCCCNC(=O)Cn1c(=O)n(CCCCCC(=O)Nc2ccccc2)c(=O)c2sccc21	50	0	0	0	0	0
c1ccc(Cn2nnnc2CN2CCN(Cc3ccc4c(c3)OCO4)CC2)cc1	89	-	-	0	0	0
CCN(CCO)C1CC(=O)N(c2ccccc2C)C1=O (centres undefined)	59.8	0	0	0	0	0
O=C(O)CC1S/C(=N/N=C/c2ccc(-c3ccc(Cl)c([N+](=O)[O-])c3)o2)NC1=O (centres undefined)	0	-	0	-	-	0
